Laboratory results reported in PubChem BioAssay AID430 (Sanford-Burnham Center for Chemical Genomics, 2006).
About 1,100 (1.7%) of roughly 63,000 compounds were called active. Rule as the data show it: active = cytotoxicity above about 50%; inactive = the rest. Many of the other results were omitted from the sample, so actives are more common in it than they were. Potency and affinity values are given separately.

Assay: HPDE-C7 pancreatic duct cell viability loss – fluorescence, HTS (AID 430);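 also: cells exposed to compound for 48 hours before viability readout; 0% = vehicle and 100% = reference cytotoxic drug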
Conditions: HPDE-C7 pancreatic duct cells viability, at 10 µM, stronger effect = higher value

Row | Compound | cytotoxicity
1 | Cc1ccc(S(=O)(=O)N2CCOCC2)cc1C(=O)O | -13.5% (inactive)
2 | NC(=O)c1cc2ccc(O)cc2oc1=Nc1ccccc1 | 5.3% (inactive)
3 | C/C=C(\CS(=O)(=O)c1ccccc1)S(=O)(=O)c1ccccc1 | 35.4% (inactive)
4 | CCCn1nc(NC(=O)c2cccs2)c2cc3cc(OC)ccc3nc21 | -7.4% (inactive)
5 | c1coc(-c2nnc(SCc3nc4ccccc4[nH]3)o2)c1 | 65.9% (active)
6 | Cc1cc(C(=O)CN2C(=O)c3ccccc3C2=O)c(C)n1C1CC1 | 6.6% (inactive)
7 | O=C(CN1CCN(C(=O)c2ccco2)CC1)Nc1ccc2c(c1)OCCO2 | -13.8% (inactive)
8 | Cc1cc(C)c2ccc(N)nc2c1O | 111% (active)
9 | Cc1nc2c(C(=O)O)cnn2c(C)c1Cc1ccccc1F | -26.4% (inactive)
10 | COC(=O)c1sc(NC(=O)CSc2nnc(C(C)C)n2C)nc1C | -8.2% (inactive)
11 | O=C(NCCn1cccc1)c1cccc2ccccc12 | 1.3% (inactive)
12 | NC(=O)CSc1nnc2sc3ccccc3n12 | 3.6% (inactive)
13 | COc1ccccc1C1c2c(oc3ccc(Cl)cc3c2=O)C(=O)N1c1cc(C)on1 (configuration not stated) | -14.3% (inactive)
14 | Nc1c(S(=O)(=O)c2cccc(Cl)c2)c2nc3ccccc3nc2n1/N=C/c1ccc(O)c(O)c1 | 117% (active)
15 | Cc1ccnc(SCC(=O)Nc2oc(-c3ccccc3)c(-c3ccccc3)c2C#N)n1 | 24.1% (inactive)
16 | Cc1cc(NC(=O)CCCS(=O)(=O)c2nc(-c3cccs3)cc(C(F)(F)F)n2)no1 | 3.6% (inactive)
17 | O=C1CC(c2ccc3c(c2)OCO3)c2cc3c(cc2N1)OCO3 (configuration not stated) | -5.6% (inactive)
18 | CC(=O)NC1(c2cccc(F)c2)CCN(C(=O)Nc2ccc(C#N)cc2)CC1 | -15% (inactive)
19 | CCOc1ccc(C2C=C(c3ccc(C)cc3)Nc3nnnn32)cc1 (configuration not stated) | -0.9% (inactive)
20 | COc1cc2c(cc1OC)C1=C(C#N)CN(CC(=O)O)CN1CC2 | -4.5% (inactive)
21 | Clc1ccc(OCc2nc(-c3ccccn3)n[nH]2)cc1 | 42.3% (inactive)
22 | C=CCOC(=O)C1=C(C)NC(SCC(=O)Nc2ccc(C)c(Cl)c2)=C(C#N)C1c1ccco1 (configuration not stated) | 0.2% (inactive)
23 | COc1cccc(-c2cc(C(F)(F)F)nc(N3CCOCC3)n2)c1 | -14% (inactive)

Row | Compound | cytotoxicity
24 | Cn1c(CCCOc2ccc(Cl)cc2Cl)nnc1SCC(=O)Nc1nccs1 | 1% (inactive)
25 | O=S1(=O)C=C(Sc2nnc(-c3ccccc3)o2)c2ccccc21 | 47.8% (inactive)
26 | N#Cc1c(N)nc2c(c1N)CC(=O)N2c1ccccc1-c1ccccc1 | 0.1% (inactive)
27 | COc1cc2[nH]c(=O)n(CCC(=O)N3CCN(c4cccc(C)c4C)CC3)c(=O)c2cc1OC | 0.4% (inactive)
28 | Cn1c(=O)c2cc(S(=O)(=O)NCCC(=O)N3CC=C(c4ccccc4)CC3)ccc2n(C)c1=O | -11.2% (inactive)
29 | Cc1ccc(S(=O)(=O)N2CCN(C(=O)CSc3nc4ccccc4o3)C2)cc1 | -14.7% (inactive)
30 | CCOc1ccc(-c2nnn(CC(=O)Nc3ccccc3OC)n2)cc1OCC | -3.5% (inactive)
31 | CC1(C)Cc2c(C#N)c(SCCOc3ccccc3)nc(N3CCOCC3)c2CO1 | 59.4% (active)
32 | Cc1ccc2[nH]c(=O)c(CNC(C)(C)C)cc2c1 | 1.4% (inactive)
33 | CC(=O)Nc1ccc(S(=O)(=O)N2CCSC2c2ccccc2Cl)cc1 (configuration not stated) | 3.4% (inactive)
34 | CCCc1nc2sc3c(c2c(=O)n1N)CCC3 | 3% (inactive)
35 | CCN1C(=O)c2ccccc2S(=O)(=O)c2ccc(C(=O)NCc3cccnc3)cc21 | -0.2% (inactive)
36 | Cc1cc(Cl)c(S(=O)(=O)NCc2ccncc2)cc1OCC(N)=O | 5.1% (inactive)
37 | Cn1c(NCCCN2CCOCC2)nc2c1c(=O)n(Cc1ccc(Cl)c(Cl)c1)c(=O)n2C | 44% (inactive)
38 | O=C(O)c1ccc(OCc2occc2C(=O)O)cc1 | -2.7% (inactive)
39 | Nc1nnnn1/N=C/c1cccc(Oc2ccccc2)c1 | -9.6% (inactive)
40 | O=C1C(Cl)=C(NCCCN2CCOCC2)C(=O)N1CCc1ccccc1 | 1.4% (inactive)
41 | COc1ccccc1S(=O)(=O)Cc1ccc(C(=O)NCCN(C)C)o1 | 8% (inactive)
42 | O=C(c1ccco1)N1CCN(C(=O)N2c3ccccc3Sc3ccccc32)CC1 | 73.2% (active)
43 | COc1ccc(OC)c(Nc2nc(-c3cccs3)cs2)c1 | 44% (inactive)
44 | Nc1c(S(=O)(=O)c2cccc(Cl)c2)c2nc3ccccc3nc2n1CCN1CCOCC1 | -2% (inactive)
45 | O=C(OCC(=O)N1CCN(C(=O)COC(=O)c2ccncc2)CC1)c1ccncc1 | -7.9% (inactive)
46 | CCOc1ccc(-c2nnc(SCC(=O)N(CC)CC)n2N)cc1 | -5.3% (inactive)

Row | Compound | cytotoxicity
47 | COc1ccc(Cl)cc1S(=O)(=O)n1nnc2ccccc21 | 3.1% (inactive)
48 | Cn1c(-c2ccc(F)cc2)cnc1NCc1ccccc1 | -16.5% (inactive)
49 | CCOC(=O)C(C)Oc1cccc2c(=O)n(CC(=O)Nc3ccc4c(c3)OCCO4)ccc12 (configuration not stated) | 9.2% (inactive)
50 | CCOC(=O)c1sc(NC(=O)c2ccco2)nc1C | -1.4% (inactive)
51 | CCOC(=O)Cn1nc(C)c(-c2ccccc2)c1N | -9.4% (inactive)
52 | CN(C)CCOc1nc(-c2ccccc2)nc2c1oc1ccccc12 | 56.4% (active)
53 | Cc1ccc(C)c(S(=O)(=O)C(C#N)c2nc3ccccc3nc2N2CC(C)OC(C)C2)c1 (configuration not stated) | 48.7% (inactive)
54 | Cc1noc(C)c1S(=O)(=O)NC1CCN(Cc2ccccc2)CC1 | 1.4% (inactive)
55 | CCOC(=O)c1cnc(SCC(=O)Nc2nnc(CC)s2)nc1N | -4.3% (inactive)
56 | COc1cc2c(=O)n(Cc3ccco3)c(=O)n(CC(=O)c3cccc(Br)c3)c2cc1OC | 55% (active)
57 | CCc1nc(OCCN(C)C)c2oc3ccccc3c2n1 | -12.4% (inactive)
58 | O=S(=O)(Nc1cccnc1)c1ccc2c(c1)OCCO2 | -9.7% (inactive)
59 | Cc1ccc(NC(=O)N2CCCC2C(=O)NCCc2ccccc2)cc1 (configuration not stated) | -9.2% (inactive)
60 | CCOC(=O)CSC1=NC(=O)CS1 | -7% (inactive)
61 | COCCNC(=O)c1cnn2c(C(F)(F)F)cc(-c3ccc4c(c3)OCO4)nc12 | 4.1% (inactive)
62 | O=C(O)C1C(c2ccccc2)C(C(=O)OCCCO)C1c1ccccc1 (configuration not stated) | 4.7% (inactive)
63 | CCCn1c(=O)c(C(=O)Nc2nnc(C)s2)c(O)c2ccccc21 | 75.2% (active)
64 | COc1cccc(-c2nc(NC(C)(C)C)c3ccccc3n2)c1O | 10.9% (inactive)
65 | CC(C)C1N(S(=O)(=O)c2ccccc2)CCN1S(=O)(=O)c1ccccc1 | 2% (inactive)
66 | CCN(CC)C(=O)C1CCCN(C/C(C)=C/c2ccccc2)C1 (configuration not stated) | -8.8% (inactive)
67 | Cc1ccc(C)c(CN2CCCNC2=O)c1 | -5.7% (inactive)
